Screens as filed in PubChem.
Shiga toxin inh: inhibitors of Shiga toxin in Vero cells; AID 2315; Vero cells, Shiga toxin protein synthesis inhibition reporter; 290,000 tested, 9.2% active; inhibition, % at 38.7 µM; in the data active = inhibition mostly above about 28%, no sharp cut-off; inactive = mostly below about 43%
Pf growth 48h: P. falciparum growth inhibition at 48 hours (one generation); P. falciparum luciferase growth in erythrocytes, 48 h; Potency, µM (doses to about 28.7 µM), hits mostly inhibitors; 310,000 tested, 5.9% active; AID 504832
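Parasite viability was followed by luminescence of a genomically integrated firefly luciferase. Cultures held 0.1% parasitemia at 2% hematocrit (final), incubated under 5% CO2 at 37 C.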
CHX counter: counter-screen hit for Shiga toxin inhibitors, cycloheximide; 300,000 tested, 12% active; AID 2314; max response, %; cell reporter, cycloheximide protein synthesis inhibition counterscreen; in the data active = max response mostly above about 13%, no sharp cut-off; inactive = mostly below about 14%; also: read at 38.3 µM for the half of the compounds with a filed dose
Pf growth 96h: P. falciparum growth inhibition at 96 hours; P. falciparum luciferase reporter growth, 96 h; Potency, µM (titrated, usually from 28.7 µM), most hits filed as inhibitors; 320,000 tested, 6.9% active
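Plates of compound plus infected erythrocytes (2% hematocrit, 0.05% parasitemia final) incubate 96 hours, 37 C, 5% CO2. Detection reagent added; reduced luminescence from the parasites' luciferase reporter flags inhibition.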
Marburg entry inh: blocks Marburg virus binding to or entry into cells | Potency, µM (highest dose often 37.8 µM), hits mostly inhibitors | AID 540276 | Marburg virus pseudotyped entry inhibition, cell reporter | 300,000 tested, 1.8% active; calls by dose curve; tested in HEK293 cells
LASV entry inh: blocks Lassa virus binding to or entry into cells; Lassa virus pseudotype entry inhibition, cell reporter; Potency, µM (doses to about 37.9 µM), most hits filed as inhibitors; 300,000 tested, 1.2% active; AID 540256; calls by dose curve; tested in HEK293 cells; also: nearly all actives have a fitted effect of over 50% in size
Large screens that a line does not name were inactive. Hits are enriched below; roughly 19% of the tested compounds scored in any of these assays. Unless noted, calls follow the shape of the dose curve; as a rule, active = well fitted inhibition curve with a large enough effect; inconclusive = small, poorly fitted or top-dose-only effect, or another doubt; inactive = no such curve, though single readings can be large or run the other way.

O=C(CSc1nnc(-c2cccnc2)o1)Nc1ccccc1Br	Marburg entry inh inconclusive
CC(OC(=O)c1cccnc1Cl)C(=O)Nc1ccc(S(N)(=O)=O)cc1 (stereo not given)	Marburg entry inh inconclusive
O=C(CCCCC(=O)Nc1ccc(F)cc1)Nc1ccc(F)cc1	none (no result: Marburg entry inh, LASV entry inh)
Cc1ccc(NC2=C(NC(=O)c3ccccc3)C(=O)c3ccccc3C2=O)cc1Cl	Pf growth 48h 0.29µM, Pf growth 96h inconclusive, Marburg entry inh inconclusive, LASV entry inh inconclusive
CCCOc1ccc(C(=O)Nc2ccc(N(C)C)cc2)cc1	Shiga toxin inh 141, CHX counter 47 (no result: Pf growth 96h)
CCOC(=O)C1=C(N)OC2=C(C(=O)CC(C)(C)C2)C1c1ccc(CC)s1 (stereo not given)	Pf growth 96h 4.1µM
O=C(N/N=C/c1ccncc1)c1nc2ccccc2c(=O)[nH]1	CHX counter 17.4 (no result: Marburg entry inh, LASV entry inh)
Cc1cccc(-c2noc(CN(C)C(=O)c3ccoc3C)n2)c1	Shiga toxin inh 60
O=C(NNc1nc2cc3c(cc2s1)OCO3)c1ccc(F)cc1	Shiga toxin inh 68, CHX counter 24, Pf growth 96h inconclusive
CN(C)C(=O)c1ccc(NC(=O)COC(=O)C2=COCCO2)cc1	Marburg entry inh inconclusive (no result: Shiga toxin inh, CHX counter)
COc1cc(C)ccc1OCCCOc1c(Cl)cccc1Cl	CHX counter 18, Pf growth 96h 0.13µM
NC(=O)CSc1ncc(-c2ccc([N+](=O)[O-])cc2)[nH]1	LASV entry inh inconclusive
Cc1[nH]c2ccc(C(=O)Nc3ccncc3)cc2c1C	Shiga toxin inh 50, Pf growth 48h inconclusive, CHX counter 23, Pf growth 96h 12µM (no result: Marburg entry inh, LASV entry inh)
COc1ccc(CCN2CCCC(CN(C)C(=O)c3ccoc3)C2)cc1 (stereo not given)	Shiga toxin inh 142, CHX counter 52 (no result: Marburg entry inh, LASV entry inh)
O=C1CN(C(=O)CSc2nnc(-c3ccccc3)n2Cc2ccc3c(c2)OCO3)c2ccccc2N1	none (no result: Pf growth 48h)
Cc1cc(NC(=O)CCc2ccc(C)o2)no1	Pf growth 96h inconclusive
Cc1cc(NC(=O)C2CCCO2)ccc1Br (stereo not given)	Pf growth 96h inconclusive, LASV entry inh inconclusive
O=C(O)/C=C/c1cnc2ccccc2n1	none
COc1ccc(-c2nc3ccccc3nc2-c2ccccc2)cc1OC	Pf growth 48h inconclusive, Pf growth 96h inconclusive, Marburg entry inh inconclusive
C/C(=N\NC(=S)NCc1ccccc1)c1ccc2c(c1)OCCO2	Shiga toxin inh 93, Pf growth 96h inconclusive (no result: Marburg entry inh, LASV entry inh)
O=C(O)C1CCCN(S(=O)(=O)c2ccc(Br)s2)C1 (stereo not given)	none
CCOc1cc(-c2noc(-c3cccnc3)n2)ccc1OC	none (no result: Pf growth 96h)
N#Cc1ccc(CSc2nnc(-c3cnccn3)o2)cc1	Pf growth 96h inconclusive
CC/C(=N\NC(=O)c1ccc(Br)cc1)c1ccccc1	none
CCN(Cc1ccccc1)S(=O)(=O)c1ccc(S(=O)(=O)N(Cc2cccc(OC)c2)CC2CCCO2)cc1 (stereo not given)	Pf growth 96h 5.22µM, Marburg entry inh inconclusive (no result: Pf growth 48h)
COc1ccc(S(=O)(=O)N(CC(=O)N/N=C/c2cccs2)c2ccc(C)cc2)cc1OC	Marburg entry inh inconclusive, LASV entry inh inconclusive (no result: Pf growth 96h)
CSc1ccc(-c2nc(CSCC(=O)N3CCOCC3)c(C)o2)cc1	Shiga toxin inh 108, CHX counter 27, Pf growth 96h inconclusive
Cc1nn(-c2ccccc2)c(N2CCCC2)c1/C=N/NC(=S)Nc1ccccc1F	Shiga toxin inh 98.1, Pf growth 48h 10.4µM, CHX counter 72.4, Pf growth 96h inconclusive, Marburg entry inh inconclusive, LASV entry inh inconclusive
COCCn1c(C)cc2c(c1=O)C(c1ccccc1F)C(C#N)=C(N)O2 (stereo not given)	Pf growth 96h inconclusive
O=C(Cc1c(F)cccc1Cl)Nc1ccncc1	none
Cn1c(Br)nc2c1c(=O)n(Cc1ccccc1)c(=O)n2C	none
O=C(CCNC(=O)c1ccco1)Nc1cccc(C(F)(F)F)c1	none
O=C(COc1ccc(Br)cc1)Nc1ccc([N+](=O)[O-])cn1	Pf growth 96h 4.1µM
COc1c(C)cccc1C(=O)Nc1ccc(CN2CCOCC2)cc1	Shiga toxin inh 44, CHX counter 47, Marburg entry inh inconclusive (no result: Pf growth 96h)
O=C(CSc1nc(O)c(C2CCCCC2)c(=O)[nH]1)NCC1CCCO1 (stereo not given)	Shiga toxin inh 66, Pf growth 48h inconclusive, CHX counter 29
CC1CCN(Cc2nnnn2CCCC(=O)NCCc2cnn(C)c2)CC1	Pf growth 96h inconclusive (no result: Marburg entry inh, LASV entry inh)
COc1ccc(C(=O)/C=C/c2ccsc2)cc1CSCC(=O)O	Pf growth 48h inconclusive, Pf growth 96h 6.57µM
COc1cc2[nH]c(=O)n(CCCC(=O)NCc3ccc(Cl)cc3)c(=O)c2cc1OC	none (no result: Shiga toxin inh, Pf growth 48h, CHX counter, Pf growth 96h)
CC1CCC(NC(=O)CCCn2sc3ccccc3c2=O)CC1 (stereo not given)	CHX counter 22.2 (no result: Marburg entry inh, LASV entry inh)
Cc1ccc(NC(=O)C2CCCN(C(=O)Nc3ccc(F)cc3)C2)cc1 (stereo not given)	none
CC(C)(C)OC(=O)N1CCC[C@H]1c1nnc(SCc2ccccc2)o1	Pf growth 48h inconclusive, Pf growth 96h 12µM, LASV entry inh inconclusive
Cc1cccc(CCN=c2c([N+](=O)[O-])nn(-c3ccccc3)n2O)c1	Pf growth 48h inconclusive, Pf growth 96h inconclusive (no result: Marburg entry inh, LASV entry inh)
Cc1nnc(SCC(=O)Nc2sc3c(c2C#N)CCCC3)[nH]c1=O	Pf growth 96h 15µM
O=c1cc(-c2ccccc2)cc(-c2ccccc2)n1CCCO	Pf growth 48h 9.28µM, Pf growth 96h inconclusive (no result: Shiga toxin inh, CHX counter, Marburg entry inh, LASV entry inh)
COc1ccc(C2C(C(=O)O)c3ccccc3C(=O)N2Cc2ccco2)cc1 (stereo not given)	none
Cc1cc(NC(=O)Nc2ccccc2)n(C(C)(C)C)n1	none (no result: Pf growth 48h, Marburg entry inh, LASV entry inh)
O=C1/C(=C/c2cccnc2)Cc2ccc(Cl)cc21	none (no result: Shiga toxin inh, CHX counter, Marburg entry inh, LASV entry inh)
CNc1c(NS(=O)(=O)c2cc(NC(C)=O)ccc2C)c(=O)oc2ccccc12	none
O=[N+]([O-])c1cccc2c(N3CCOCC3)ccnc12	none (no result: Marburg entry inh, LASV entry inh)
CCOC(=O)C1(Cc2cccc(F)c2)CCN(C(=O)c2ccoc2C)CC1	Pf growth 48h 10.4µM, CHX counter 11.6
COc1ccc(-c2nc(CS(=O)CC(=O)NCc3ccccc3OC)c(C)o2)cc1 (stereo not given)	Marburg entry inh inconclusive (no result: Shiga toxin inh, Pf growth 48h, CHX counter, Pf growth 96h)
CC12CCC(C(=O)NC3CCCC3)(CC1=O)C2(C)C (stereo not given)	none (no result: Pf growth 96h)
O=[N+]([O-])c1ccccc1S(=O)(=O)N1CCCc2ccccc21	CHX counter 30, Pf growth 96h inconclusive (no result: Shiga toxin inh, Marburg entry inh, LASV entry inh)
CCCCCNC(=O)CCc1ccccc1	CHX counter 13
C(=C\c1ccccc1)/C=N/N1CCN(Cc2ccccc2)CC1	Shiga toxin inh 43.3, CHX counter 27.0, LASV entry inh inconclusive
N#C/C(=C(/O)c1ccc([N+](=O)[O-])cc1)c1nc2ccccc2[nH]1	none
Cc1cc2c(cc1C)/C(=N/NC(=O)c1ccccn1)CCC2	Shiga toxin inh 49, CHX counter 53, Pf growth 96h inconclusive, Marburg entry inh inconclusive
O=C(CNC(=S)NC(=O)c1cccs1)c1ccccc1	Shiga toxin inh 90, CHX counter 66
Cc1cccc(NC(=O)CSc2nnc([C@@H](N)Cc3c[nH]c4ccccc34)o2)c1C	Pf growth 48h inconclusive, Pf growth 96h 1.7µM
